Experimental data as given in PubChem BioAssay (NCI).
About 83,000 compounds went through this panel and 20% of them were active in at least one assay; those are over-represented in the sample as a whole.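 Treatment: one concentration, 48 hours, 96-well format. Scoring: percent growth, with anything below 10 considered active.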 Values without a mark were called inactive. Activity calls are given as the source filed them.

Each molecule was assayed on UACC-62 melanoma (assay: NCI-60 one-dose screen, 48 h (100 = growth as untreated, 0 = no growth, -100 = all killed)). Settings: 10 µM unless noted.
Protocol: Growth inhibition of the UACC-62 human tumor cell line is measured as a screen for anti-cancer activity. Cells are grown in 96 well plates and exposed to the test compound for 48 hours. Compounds are tested at a single concentration, which is 10^-5 M for most compounds. The reported endpoint is percent growth (GI% or GIPRCNT), where numbers from 0 - 100% represent growth inhibition, and numbers from -100% - 0 represent cell death. For example, a value of 40 represents 60% growth inhibition. A value of 0 means no net growth occurred over the course of the experiment. A value of -40 indicates 40% of cells at the beginning of the experiment died by the end of the experiment. A value of -100 means all cells are dead at the end of the experiment.
NCI-60 Human Tumor Cell Lines Screen was performed using the standard one-dose NCI protocol, which is described in more detail at https://dtp.cancer.gov/discovery_development/nci-60/default.htm.
Compounds with GIPRCNT values below 10 were considered active. Activity score was based on GIPRCNT using the following formula: […]
Score is 0 for GIPRCNT values of 100 or above, 50 for GIPRCNT values of 0, and 100 for GIPRCNT values of -100.

Question: How did the growth turn out when COc1ccc(-c2oc(=O)ccc2-c2cc(OC)c(OC)c(OC)c2)cc1F was run?
Answer: 53.6%

Question: How did the growth turn out when COC(=O)/C=C/c1cc(OC(C)=O)c2c(c1)[C@@H](C(=O)OC)[C@H](c1ccc(OC(C)=O)c(OC(C)=O)c1)O2 was run?
Answer: 33.6%

Question: How did the growth turn out when Cc1c(C)c(C)c([N+](=O)[O-])c([N+](=O)[O-])c1C was run?
Answer: 83.6%

Question: For O=C(Nc1cccc(Cl)c1)Nc1cc(C(F)(F)F)ccc1Cl, which growth is on record?
Answer: -8.9% (active)

Question: Which growth does the source give for O=Cc1ccc2nc(C(Cl)(Cl)Cl)ccc2c1 here?
Answer: 106%

Question: How did the growth turn out when CC[C@H](Nc1nc(N)nc(C2CC2)c1C#N)c1nc2cccc(NCc3ccc(C(=O)NO)cc3)c2c(=O)n1-c1ccccc1 was run?
Answer: -19% (active)

Question: Which growth does the source give for CSC1=NC(=Nc2c(C)cccc2C)C2(CCC(C(C)(C)C)CC2)N1c1ccc(Cl)cc1 (stereo not given) here?
Answer: 73.8%

Question: For O=c1[nH]c2cc(Cl)c(Cl)cc2o1, which growth is on record?
Answer: 92.8%

Question: With CN1CCN(Cc2ccc(NC(=O)c3cncc(C#Cc4ncc5ccccn45)c3)cc2C(F)(F)F)CC1 as the molecule, how does the growth read?
Answer: 51.7%

Question: How did the growth turn out when Cc1cc(C)c([O-])c(CN(C)CCN(C)Cc2cc(C)cc(C)c2[O-])c1.O=C([O-])c1cccc(C(=O)[O-])n1.[Ti+4] was run?
Answer: 25.8%

Question: How did the growth turn out when COc1cc2nccc(Oc3ccc(NC(=O)C4(C(=O)Nc5ccc(F)cc5)CC4)cc3)c2cc1O was run?
Answer: 34.8%

Question: How did the growth turn out when O=C(Nc1ccc(Oc2ccc(NC(=O)Nc3ccccc3Cl)cc2)cc1)Nc1ccccc1Cl was run?
Answer: 45.9%

Question: With CCCCn1c(C)nc2cc(Nc3nc(Cl)nc4nc[nH]c34)ccc21 as the molecule, how does the growth read?
Answer: 73%

Question: With Fc1ccc(-c2ccnc3nc(-c4ccncc4)nn23)cc1 as the molecule, how does the growth read?
Answer: 116%

Question: Which growth does the source give for CC(=O)c1ccc(Nc2nc(Cl)nc(Oc3c(Cl)cccc3Cl)n2)cc1 here?
Answer: 80.6%

Question: With Oc1c(C(c2ccc(F)cc2)N2CCCCC2)ccc2cncnc12 (stereo not given) as the molecule, how does the growth read?
Answer: -0.545% (active)

Question: For Cn1nc(C(F)(F)F)cc1-c1c[nH]c(OCc2ccc(Cl)cc2)c(-c2ccc(Cl)c(C(F)(F)F)c2)c1=O, which growth is on record?
Answer: -14.9% (active)

Question: Which growth does the source give for CC(=O)OC1Oc2cc(C)c(C)cc2-c2oc(=O)c(-c3cc4ccccc4oc3=O)cc21 (stereo not given) here?
Answer: 102%

Question: How did the growth turn out when CCCCn1c(C)nc2ccc(Nc3nc(Cl)nc4nc[nH]c34)cc21 was run?
Answer: 69.8%

Question: For Nc1ccc(C(OC(=O)c2cc3ccccc3c(Cc3c(O)c(C(=O)OC(c4ccc(N)cc4)(c4ccc(N)cc4)c4ccc(N)cc4)cc4ccccc34)c2O)(c2ccc(N)cc2)c2ccc(N)cc2)cc1, which growth is on record?
Answer: 10.7%

Question: For COc1cc(-c2nc(-c3nc4cc(C(=O)c5ccccc5)ccc4[nH]3)cc3c2[nH]c2ccccc23)cc(OC)c1OC, which growth is on record?
Answer: 76%

Question: CNC(=O)c1ccccc1Sc1ccc2c(/C=C/c3ccccn3)n[nH]c2c1 was tested. Which growth did it give?
Answer: 13%

Question: Which growth does the source give for CCCCCCCCCCCC1=NC(C)(C)CN1C(C)(C)CO here?
Answer: -69.5% (active)

Question: How did the growth turn out when C=C1NC(=O)C(C(C)CC)NC(=O)C2CSCC(NC(=O)CCC(=O)O)C(=O)NC(Cc3ccccc3)C(=O)NC(C)C(=O)NC(CC(C)CC)C(=O)NC(C(=O)NC(Cc3ccccc3)C(=O)N3CCCC3C(=O)N2)C(C)OC(=O)C(CO)NC(=O)C(C(O)COC)N(C)C(=O)C(C(C)C)NC(=O)C(CC(C)CC)NC1=O (stereo not given) was run?
Answer: 39.8% [6 µM]

Question: Which growth does the source give for [O-]/[N+](=C\c1ccccc1)CC1(O)CCCCC1 here?
Answer: 102%

Question: How did the growth turn out when CC(=O)[C@@]1(O)[C@H](C)C[C@H]2[C@@H]3C=C(C)C4=Cc5c(cnn5-c5ccccc5)C[C@]4(C)[C@H]3[C@@H](O)C[C@@]21C was run?
Answer: 1.84% (active)

Question: For CCc1ccc(Nc2ncnc3c2cnn3-c2cccc(Br)c2)cc1, which growth is on record?
Answer: 91.7%

Question: How did the growth turn out when COc1ccc(/C=C(/C(=O)N2CCN(c3ccccc3)CC2)c2cc(OC)c(OC)c(OC)c2)cc1O was run?
Answer: 27.1%

Question: Which growth does the source give for COc1ccc(C2=NN(C=O)C(c3ccc(OS(=O)(=O)c4ccc(C)cc4)c(OC)c3)C2)cc1 (stereo not given) here?
Answer: 50.1%

Question: With O=C(NC1CC1)c1ccc(-c2nc3ccc4[nH]ncc4c3c3c2CCCC3)cc1 as the molecule, how does the growth read?
Answer: 28.8%

Question: Which growth does the source give for CCn1c(CN2CCN(Cc3ccccc3)CC2)nc2cc(NC(=O)c3cccs3)ccc21 here?
Answer: -92.8% (active)

Question: How did the growth turn out when COc1cc(NCCCCC(C)N)c2nccc(C)c2c1 (stereo not given) was run?
Answer: 91.1%

Question: With Fc1ccc2nc(-c3ccc(-c4noc(-c5ccc(Cl)cc5)n4)cc3)[nH]c2c1 as the molecule, how does the growth read?
Answer: 113%

Question: COC(=O)c1ccc(NC(N)=NCCC(C)(C)c2ccc(C(F)(F)F)cc2)nc1 was tested. Which growth did it give?
Answer: 55.2%

Question: NNC(=O)Cc1ccccc1 was tested. Which growth did it give?
Answer: 45.8%

Question: With COc1cccc(/C=N/N=C(N)N)c1 as the molecule, how does the growth read?
Answer: 81.8%

Question: Which growth does the source give for COC1=CC(c2ccc[nH]2)=N/C1=C\c1[nH]c(C)c(C(=O)CCCCCCCCC(=O)O[C@H]2CC[C@H]3C4CCc5cc(O)ccc5C4CC[C@]23C)c1C (stereo not given in full) here?
Answer: -48.3% (active)

Question: With COc1cc(C)cc2oc3oc(=O)c(-c4csc(-c5cc6ccccc6oc5=O)n4)cc3c(=O)c12 as the molecule, how does the growth read?
Answer: 99.2%

Question: How did the growth turn out when Nc1nc(N)c2cc(Sc3ccc(Cl)cc3)ccc2n1 was run?
Answer: 24.4%

Question: For COc1ccc(C(=O)/C=C/c2cn(-c3ccccc3)nc2-c2cccc(Nc3ccnc4cc(Cl)ccc34)c2)cc1, which growth is on record?
Answer: 89.9%
